# Data published in publication PMC5540273 (PLoS ONE, 2017).
# Legend:
# Settings in all cases: concentration: 1 μM, replicates: in singlicate; n = 1
# CDK2 = system: CDK2
# CDK3 = system: CDK3
# CDK4-cyclinD1 = system: CDK4-cyclinD1
# CDK4-cyclinD3 = system: CDK4-cyclinD3
# CDK4 = system: CDK4
# CDK5 = system: CDK5
# CDK7 = system: CDK7
# CDK8 = system: CDK8
# CDK9 = system: CDK9
# CDKL1 = system: CDKL1
# CDKL2 = system: CDKL2
# CDKL3 = system: CDKL3
# CDKL5 = system: CDKL5
# CHEK1 = system: CHEK1
# CHEK2 = system: CHEK2
# CIT = system: CIT
# CLK1 = system: CLK1
# CLK2 = system: CLK2
# CLK3 = system: CLK3
# CLK4 = system: CLK4
# 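Further: KINOMEscan kinase panel screen.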
structure (smiles),measurement,setting,value
Cn1ccc2ncnc(Nc3ccc(Oc4cccc(Cl)c4)c(Cl)c3)c21,%Inh,CDK2,0%
same,%Inh,CDK3,0%
same,%Inh,CDK4-cyclinD1,0%
same,%Inh,CDK4-cyclinD3,0%
same,%Inh,CDK4,0%
same,%Inh,CDK5,21%
same,%Inh,CDK7,14%
same,%Inh,CDK8,22%
same,%Inh,CDK9,15%
same,%Inh,CDKL1,10%
same,%Inh,CDKL2,23%
same,%Inh,CDKL3,26%
same,%Inh,CDKL5,23%
same,%Inh,CHEK1,2%
same,%Inh,CHEK2,7%
same,%Inh,CIT,0%
same,%Inh,CLK1,0%
same,%Inh,CLK2,0%
same,%Inh,CLK3,0%
same,%Inh,CLK4,1%
O=c1cc(N2CCOCC2)nc2n(Cc3cccc(Cl)c3)ccn12 [GSK2296823],%Inh,CDK2,0%
same,%Inh,CDK3,3%
same,%Inh,CDK4-cyclinD1,0%
same,%Inh,CDK4-cyclinD3,13%
same,%Inh,CDK4,0%
same,%Inh,CDK5,0%
same,%Inh,CDK7,0%
same,%Inh,CDK8,0%
same,%Inh,CDK9,0%
same,%Inh,CDKL1,9%
same,%Inh,CDKL2,26%
same,%Inh,CDKL3,0%
same,%Inh,CDKL5,4%
same,%Inh,CHEK1,18%
same,%Inh,CHEK2,0%
same,%Inh,CIT,10%
same,%Inh,CLK1,47%
same,%Inh,CLK2,1%
same,%Inh,CLK3,20%
same,%Inh,CLK4,24%
Clc1cccc(-c2nc(Nc3ccncc3)c3ccccc3n2)c1 [GW873004],%Inh,CDK2,0%
same,%Inh,CDK3,0%
same,%Inh,CDK4-cyclinD1,21%
same,%Inh,CDK4-cyclinD3,0%
same,%Inh,CDK4,0%
same,%Inh,CDK5,0%
same,%Inh,CDK7,10%
same,%Inh,CDK8,50%
same,%Inh,CDK9,0%
same,%Inh,CDKL1,30%
same,%Inh,CDKL2,35%
same,%Inh,CDKL3,13%
same,%Inh,CDKL5,3%
same,%Inh,CHEK1,0%
same,%Inh,CHEK2,0%
same,%Inh,CIT,57%
same,%Inh,CLK1,14%
same,%Inh,CLK2,0%
same,%Inh,CLK3,35%
same,%Inh,CLK4,52%
FC(F)(F)c1ccc(-c2nn3ncccc3c2-c2ccnc(Nc3cccc(C(F)(F)F)c3)n2)cc1 [GW828205],%Inh,CDK2,1%
same,%Inh,CDK3,0%
same,%Inh,CDK4-cyclinD1,2%
same,%Inh,CDK4-cyclinD3,0%
same,%Inh,CDK4,0%
same,%Inh,CDK5,0%
same,%Inh,CDK7,0%
same,%Inh,CDK8,32%
same,%Inh,CDK9,0%
same,%Inh,CDKL1,55%
same,%Inh,CDKL2,0%
same,%Inh,CDKL3,0%
same,%Inh,CDKL5,0%
same,%Inh,CHEK1,0%
same,%Inh,CHEK2,0%
same,%Inh,CIT,16%
same,%Inh,CLK1,4%
same,%Inh,CLK2,0%
same,%Inh,CLK3,0%
same,%Inh,CLK4,0%
COc1ccc(Nc2nccc(N3CCC(NC(=O)c4cccc(NC(C)=O)c4)C3)n2)cc1 (centres unmarked) [GSK1379732],%Inh,CDK2,0%
same,%Inh,CDK3,0%
same,%Inh,CDK4-cyclinD1,20%
same,%Inh,CDK4-cyclinD3,0%
same,%Inh,CDK4,0%
same,%Inh,CDK5,0%
same,%Inh,CDK7,3%
same,%Inh,CDK8,56%
same,%Inh,CDK9,0%
same,%Inh,CDKL1,9%
same,%Inh,CDKL2,18%
same,%Inh,CDKL3,0%
same,%Inh,CDKL5,0%
same,%Inh,CHEK1,0%
same,%Inh,CHEK2,41%
same,%Inh,CIT,43%
same,%Inh,CLK1,21%
same,%Inh,CLK2,0%
same,%Inh,CLK3,0%
same,%Inh,CLK4,12%
C[C@H]1CC[C@@H](C(=O)Nc2ccccc2)CN1c1cc(-c2ccc3c(N)n[nH]c3c2)nc(N)n1 [GSK2283293],%Inh,CDK2,0%
same,%Inh,CDK3,0%
same,%Inh,CDK4-cyclinD1,0%
same,%Inh,CDK4-cyclinD3,0%
same,%Inh,CDK4,0%
same,%Inh,CDK5,0%
same,%Inh,CDK7,0%
same,%Inh,CDK8,14%
same,%Inh,CDK9,0%
same,%Inh,CDKL1,22%
same,%Inh,CDKL2,17%
same,%Inh,CDKL3,0%
same,%Inh,CDKL5,0%
same,%Inh,CHEK1,0%
same,%Inh,CHEK2,0%
same,%Inh,CIT,32%
same,%Inh,CLK1,18%
same,%Inh,CLK2,0%
same,%Inh,CLK3,0%
same,%Inh,CLK4,21%
Nc1n[nH]c2nnc(-c3ccccc3)cc12 [SB-517389],%Inh,CDK2,0%
same,%Inh,CDK3,20%
same,%Inh,CDK4-cyclinD1,0%
same,%Inh,CDK4-cyclinD3,22%
same,%Inh,CDK4,0%
same,%Inh,CDK5,0%
same,%Inh,CDK7,0%
same,%Inh,CDK8,0%
same,%Inh,CDK9,21%
same,%Inh,CDKL1,0%
same,%Inh,CDKL2,18%
same,%Inh,CDKL3,69%
same,%Inh,CDKL5,0%
same,%Inh,CHEK1,10%
same,%Inh,CHEK2,0%
same,%Inh,CIT,29%
same,%Inh,CLK1,43%
same,%Inh,CLK2,32%
same,%Inh,CLK3,19%
same,%Inh,CLK4,19%
CSc1nn2c(=O)cc(N3CCOCC3)nc2n1Cc1cccc(Cl)c1Cl [GSK2347225],%Inh,CDK2,0%
same,%Inh,CDK3,6%
same,%Inh,CDK4-cyclinD1,0%
same,%Inh,CDK4-cyclinD3,0%
same,%Inh,CDK4,16%
same,%Inh,CDK5,9%
same,%Inh,CDK7,0%
same,%Inh,CDK8,0%
same,%Inh,CDK9,4%
same,%Inh,CDKL1,0%
same,%Inh,CDKL2,27%
same,%Inh,CDKL3,0%
same,%Inh,CDKL5,8%
same,%Inh,CHEK1,15%
same,%Inh,CHEK2,0%
same,%Inh,CIT,35%
same,%Inh,CLK1,40%
same,%Inh,CLK2,0%
same,%Inh,CLK3,100%
same,%Inh,CLK4,12%
Clc1cc(Nc2ncnc3cc[nH]c23)ccc1OCc1ccccn1,%Inh,CDK2,8%
same,%Inh,CDK3,1%
same,%Inh,CDK4-cyclinD1,10%
same,%Inh,CDK4-cyclinD3,0%
same,%Inh,CDK4,10%
same,%Inh,CDK5,22%
same,%Inh,CDK7,29%
same,%Inh,CDK8,0%
same,%Inh,CDK9,30%
same,%Inh,CDKL1,16%
same,%Inh,CDKL2,0%
same,%Inh,CDKL3,31%
same,%Inh,CDKL5,8%
same,%Inh,CHEK1,14%
same,%Inh,CHEK2,13%
same,%Inh,CIT,18%
same,%Inh,CLK1,13%
same,%Inh,CLK2,0%
same,%Inh,CLK3,5%
same,%Inh,CLK4,7%
COC(=O)c1cccc(NC(=O)NCCNc2ccnc(Nc3ccc(F)cc3)n2)c1 [GSK1379883],%Inh,CDK2,0%
same,%Inh,CDK3,2%
same,%Inh,CDK4-cyclinD1,0%
same,%Inh,CDK4-cyclinD3,0%
same,%Inh,CDK4,34%
same,%Inh,CDK5,0%
same,%Inh,CDK7,0%
same,%Inh,CDK8,8%
same,%Inh,CDK9,0%
same,%Inh,CDKL1,3%
same,%Inh,CDKL2,5%
same,%Inh,CDKL3,0%
same,%Inh,CDKL5,0%
same,%Inh,CHEK1,0%
same,%Inh,CHEK2,5%
same,%Inh,CIT,35%
same,%Inh,CLK1,15%
same,%Inh,CLK2,0%
same,%Inh,CLK3,14%
same,%Inh,CLK4,42%
